# Laboratory results published in PubChem BioAssay AID624305 (National Center for Advancing Translational Sciences (NCATS), 2012).
# Results filed as inconclusive are left out. Activity calls are given as the source filed them. Calls follow the shape of the dose curve; as a rule, active = well fitted activation curve with a large enough effect; inconclusive = small, poorly fitted or top-dose-only effect; inactive = no such curve, though single readings can be large or run the other way.
# Assay: qHTS assay for re-activators of p53 using a Luc reporter: Hit Validation; also: nearly all actives have a fitted effect of over 75% in size; as to activation: 0% is about no effect
# Conditions: p53-responsive luciferase reporter cells, luminescence, H1299 line expressing heat-sensitive Ala138Val p53; series mostly up to 46.1 µM; activation: at the top concentration
# In short: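 H1299 (p53-null) cells stably carrying p53-A138V and a BP100-luciferase reporter, 1000 cells/well, treated 24 h at 37 deg C. Compounds at several concentrations, 1:5 dilution; nocodazole control; luminescence read after 10 min with detection reagent.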
# Potency is read from the fitted curve at half-maximal effect.
SMILES,activation,Potency
Cc1ccc(C)n1-c1sc2c(c1C(=O)O)CCCC2,16.1% (inactive),–
CC(=O)Nc1ccc(SCC(=O)c2cc(C)n(-c3ccccc3)c2C)cc1,–,5800 nM (active)
CC(/C=C/c1ccccc1)=N/O,21.9% (inactive),–
Cc1ccc(-c2nnc(SCc3ccccc3F)o2)cc1,–,1300 nM (active)
ON=C1c2cc(OCCN3CCCCC3)ccc2-c2ccc(OCCN3CCCCC3)cc21,-11.5% (inactive),–
COc1ccc2oc(C(=O)Nc3nnc(C)s3)c(C)c2c1,–,1840 nM (active)
Cc1cc(/C=N/Nc2ncnc(N)c2[N+](=O)[O-])c(C)n1-c1ccccc1,–,92 nM (active)
O=C(CCC1CCCC1)Nc1ccc(Br)cn1,–,11600 nM (active)
Cc1ccc(OC(=O)c2cccc(S(=O)(=O)N3CCCC3)c2)c(-n2nc3ccccc3n2)c1,–,3660 nM (active)
CC(=O)c1cccc(NS(=O)(=O)N(C)C)c1,-1.04% (inactive),–
CCCCCNC(=O)N[C@H](C(=O)O)C(C)C,-15.6% (inactive),–
NC(=O)c1cc2ccc(O)cc2oc1=Nc1ccccc1,-2.08% (inactive),–
Cc1ccc2nc(NC(=O)c3ccc(Cl)s3)sc2c1,–,731 nM (active)
COc1cccc(-c2cn3nc4c(nc3n2)CCCC4)c1,–,116 nM (active)
Cc1c(C(=O)N2CCc3ccccc32)oc2c1C(=O)CC(C)(C)C2,–,4110 nM (active)
COc1ccc(/C(O)=C2/C(=O)C(=O)N(CCN3CCOCC3)C2c2ccccn2)cc1 (stereo unspecified),5.21% (inactive),–
CCN1CCN(CC(=O)Nc2nc3ccc(C)cc3s2)CC1,24.5% (inactive),–
CCN(CC(=O)NCc1cccs1)c1ccc(S(=O)(=O)N2CCOCC2)cn1,-24.5% (inactive),–
Cc1cc2nc(-c3ccc(SCC(=O)Nc4ccc(S(=O)(=O)NC5CC5)cc4)nc3)[nH]c2cc1C,–,2310 nM (active)
O=C(CCc1nc(-c2ccccc2)no1)N1CCCC1,42.2% (inactive),–
CN(C)CCN(CC1CCCN(Cc2ccccc2F)C1)C(=O)c1ccc(F)cc1 (stereo unspecified),6.77% (inactive),–
